Laboratory results published in PubChem BioAssay AID1159580 (chemical genetic matrix, 2015).
“And” between values parts separate entries of the source, which are not always exact repeats. Identical values can stand only once. The campaign covered roughly 5,500 compounds. About 2,000 (36%) were called active. Another 18% or so got no clear call; they are omitted. Rule as the data show it: active = normalized growth mostly below about 0.91 (no sharp cut-off); inconclusive = no clear call, values can overlap the other calls; inactive = mostly above about 0.92. The list shows a part of the results.

Assay: chemical genetic growth profiling, strain panel (AID 1159580);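 also: tested at 20 µM; growth read once vehicle control cultures reached saturation at 30 °C; 1 = growth at the plate median or of vehicle wells; lower values mean less growth of the strain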
Details: S. cerevisiae deletion strains, growth OD

Measured: normalized growth

C#CCN(C)Cc1ccccc1
inactive: locus YAL013W, strain DEP1, active compounds read low 0.994 | locus YAL021C, strain ccr4, active compounds read low 1.03 | locus YAL026C, strain drs2, active compounds read low 1.02 | locus YAL030W, strain snc1, active compounds read low 0.999 | locus YAL040C, strain CLN3, active compounds read low 0.998 | locus YBL061C, strain skt5, active compounds read low 0.984 | locus YBR009C, strain hhf1, active compounds read low 0.982 | locus YBR021W, strain FUR4, active compounds read low 1.02 | locus YBR023C, strain chs3, active compounds read low 0.997 | locus YBR171W, strain sec66, active compounds read low 1.04 | locus YBR229C, strain ROT2, active compounds read low 1 | locus YBR231C, strain swc5, active compounds read low 1.01 | locus YBR279W, strain paf1, active compounds read low 0.977 | locus YCL011C, strain gbp2, active compounds read low 1 | locus YCL016C, strain dcc1, active compounds read low 0.962 | locus YCL029C, strain bik1, active compounds read low 1.02 | locus YCL061C, strain MRC1 (second series), active compounds read low 1 | locus YCL069W, strain vba3, active compounds read low 1.02 | locus YCR088W, strain abp1, active compounds read low 1.04 | locus YDL005C, strain med2, active compounds read low 1.02 | locus YDL035C, strain GPR1, active compounds read low 0.997 | locus YDL040C, strain nat1, active compounds read low 1.02 | locus YDL074C, strain BRE1, active compounds read low 0.991 | locus YDL101C, strain DUN1, active compounds read low 1.01 | locus YDL134C, strain PPH21, active compounds read low 1 | locus YDL185W, strain tfp1, active compounds read low 1.01 | locus YDL192W, strain arf1, active compounds read low 1.02 | locus YDR001C, strain nth1, active compounds read low 1.01 | locus YDR069C, strain doa4, active compounds read low 0.955 | locus YDR101C, strain arx1, active compounds read low 1.02 | locus YDR137W, strain rgp1, active compounds read low 0.98 | locus YDR159W, strain sac3, active compounds read low 0.933 | locus YDR162C, strain NBP2, active compounds read low 1 | locus YDR195W, strain ref2 0.988 | locus YDR297W, strain sur2, active compounds read low 0.998 | locus YDR318W, strain mcm21, active compounds read low 1.03 | locus YDR334W, strain swr1, active compounds read low 1.02 | locus YDR335W, strain msn5, active compounds read low 0.996 | locus YDR363W, strain ESC2, active compounds read low 0.949 | locus YDR388W, active compounds read low 1.02 | locus YDR392W, strain spt3, active compounds read low 0.958 | locus YDR502C, strain sam2, active compounds read low 1.01 | locus YEL003W, strain gim4, active compounds read low 1.04 | locus YEL037C, strain rad23, active compounds read low 1.03 | locus YEL061C, strain CIN8 (second series), active compounds read low 1.02 | locus YEL061C, strain CIN8, active compounds read low 0.99 | locus YER002W, strain NOP16, active compounds read low 1.02 | locus YER015W, strain faa2, active compounds read low 1 | locus YER016W, strain bim1, active compounds read low 0.979 | locus YER110C, active compounds read low 1.01 | locus YER111C, strain swi4, active compounds read low 1.01 | locus YER155C, strain BEM2 (second series), active compounds read low 1.01 | locus YER155C, strain BEM2, active compounds read low 1 | locus YER167W, strain BCK2, active compounds read low 1 | locus YFR010W, strain ubp6, active compounds read low 1.04 | locus YGL078C, strain dbp3, active compounds read low 1.01 | locus YGL086W, strain mad1, active compounds read low 0.998 | locus YGL167C, strain pmr1, active compounds read low 0.987 | locus YGL173C, strain kem1, active compounds read low 1.05 | locus YGL227W, strain vid30, active compounds read low 1.01 | locus YGL240W, strain doc1, active compounds read low 0.977 | locus YGL248W, strain PDE1, active compounds read low 1 | locus YGL253W, strain hxk2, active compounds read low 1.02 | locus YGR078C, strain PAC10, active compounds read low 0.995 | locus YGR135W, strain pre9, active compounds read low 1.02 | locus YGR252W, strain gcn5, active compounds read low 0.965 | locus YHR013C, strain ard1, active compounds read low 1 | locus YHR027C, strain rpn1, active compounds read low 1.02 | locus YHR030C, strain SLT2, active compounds read low 0.992 and 0.966 | locus YHR079C, strain IRE1 (second series), active compounds read low 1.03 | locus YHR079C, strain IRE1, active compounds read low 0.927 | locus YHR094C, strain hxt1, active compounds read low 1.02 | locus YHR129C, strain ARP1, active compounds read low 0.996 | locus YHR142W, strain chs7, active compounds read low 1.06 | locus YHR200W, strain rpn10, active compounds read low 1.01 | locus YIL066C, strain RNR3, active compounds read low 0.992 | locus YIL073C, strain SPO22, active compounds read low 1.06 | locus YIL125W, strain kgd1, active compounds read low 1.01 | locus YIR030C, strain dcg1, active compounds read low 1.01 | locus YJL092W, strain hpr5, active compounds read low 1.02 | locus YJL095W, strain BCK1 (second series), active compounds read low 1.01 | locus YJL095W, strain BCK1, active compounds read low 0.99 and 0.98 | locus YJL115W, strain asf1, active compounds read low 1.01 | locus YJL129C, strain trk1, active compounds read low 1.03 | locus YJL134W, strain LCB3, active compounds read low 1 | locus YJL154C, strain vps35, active compounds read low 1.01 | locus YJL164C, strain tpk1, active compounds read low 1.01 | locus YJL166W, strain qcr8, active compounds read low 1.03 | locus YJL168C, strain set2, active compounds read low 1.01 | locus YJL187C, strain SWE1 (second series), active compounds read low 1 | locus YJL187C, strain SWE1, active compounds read low 1.01 | locus YJR043C, strain POL32, active compounds read low 0.997 | locus YJR066W, strain TOR1, active compounds read low 0.936
